Reference: PubChem BioAssay (Tox21)
Values joined by “and” are separate entries in the source; they are usually repeats but may differ in a detail not shown here. Identical values can stand only once. Inconclusive results are not listed. Active and inactive are the calls of the source. The call rests on the fitted dose curve; in most records, active means well fitted activation curve with a large enough effect in the repeat runs; inconclusive means weak or mixed curves; inactive means no such curve, though single readings can be large or run the other way.

target: Aryl hydrocarbon receptor (Homo sapiens) (UniProt P35869); assay: qHTS assay to identify small molecule that activate the aryl hydrocarbon receptor (AhR) signaling pathway (AID 743085); conditions: HepG2 AhR-luc (HG2L7.5c1), luciferase, 24 h; series mostly up to 70.3 µM; activation: at the top concentration; further: nearly all actives have a fitted effect of over 15% in size;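 on activation: HG2L7.5c1 human HepG2 liver cells with stably integrated DRE-driven firefly reporter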
Text: U.S. Tox21 Program National Center for Advancing Translational Sciences [NCATS] NIH Chemical Genomics Center [NCGC] U.S. Environmental Protection Agency [EPA] National Institutes of Environmental Health Sciences [NIEHS] National Toxicology Program [NTP] U.S. Food and Drug Administration [FDA] Tox21 Assay overview: The Aryl hydrocarbon Receptor (AhR), a member of the family of basic helix-loop-helix transcription factors, is crucial to adaptive responses to environmental changes. AhR mediates cellular responses to environmental pollutants such as aromatic hydrocarbons through induction of phase I and II enzymes but also interacts with other nuclear receptor signaling pathways. A cell based HepG2-AhR-luc assay (HG2L7.5c1 cell line, developed by Dr. Michael S. Denison, University of California at Davis, was used to assess the activation of AhR. HepG2 (human hepatocellular carcinoma) cells were stably transfected with an Ah receptor-responsive firefly luciferase reporter gene plasmid containing 20 dioxin responsive elements and luciferase reporter gene. Increased luciferase activity can be used to identify the compounds that induce AhR activation.
Tox21 Assay Protocol Summary: 4000 cells in 5 uL/well were dispensed into white wall/solid bottom 1536-well plates using a Multidrop Combi (Thermo Fisher Scientific Inc., Waltham, MA) dispenser. After the assay plates were incubated at 37C for 5 h, 23 nL of compound or DMSO vehicle was transferred to the assay plates by a pintool station (Kalypsys, San Diego, CA). The plates were incubated at 37C for 24 hr. After 1 ul/well of CellTiter-Fluor reagent (Promega, Madison, WI) was added into the assay plates using a Flying Reagent Dispenser (FRD) (Aurora Discovery, CA), the assay plates were incubated at 37C for 30 min. The fluorescence intensity in the plates was measured using a ViewLux plate reader (PerkinElmer, Shelton, CT), followed by the addition of 4 uL of ONE-Glo Luciferase Assay reagent (Promega) using an FRD (Aurora Discovery). After the assay plates were incubated at room temperature for 30 min, luminescence intensity was measured using a ViewLux plate reader (Perkin Elmer).
On the % scale 0 is the no-effect control and ±100 the full control effect; potency means the concentration at half of the fitted maximal effect.

Chain of Aryl hydrocarbon receptor (Homo sapiens) (P35869 whole entry, looked up): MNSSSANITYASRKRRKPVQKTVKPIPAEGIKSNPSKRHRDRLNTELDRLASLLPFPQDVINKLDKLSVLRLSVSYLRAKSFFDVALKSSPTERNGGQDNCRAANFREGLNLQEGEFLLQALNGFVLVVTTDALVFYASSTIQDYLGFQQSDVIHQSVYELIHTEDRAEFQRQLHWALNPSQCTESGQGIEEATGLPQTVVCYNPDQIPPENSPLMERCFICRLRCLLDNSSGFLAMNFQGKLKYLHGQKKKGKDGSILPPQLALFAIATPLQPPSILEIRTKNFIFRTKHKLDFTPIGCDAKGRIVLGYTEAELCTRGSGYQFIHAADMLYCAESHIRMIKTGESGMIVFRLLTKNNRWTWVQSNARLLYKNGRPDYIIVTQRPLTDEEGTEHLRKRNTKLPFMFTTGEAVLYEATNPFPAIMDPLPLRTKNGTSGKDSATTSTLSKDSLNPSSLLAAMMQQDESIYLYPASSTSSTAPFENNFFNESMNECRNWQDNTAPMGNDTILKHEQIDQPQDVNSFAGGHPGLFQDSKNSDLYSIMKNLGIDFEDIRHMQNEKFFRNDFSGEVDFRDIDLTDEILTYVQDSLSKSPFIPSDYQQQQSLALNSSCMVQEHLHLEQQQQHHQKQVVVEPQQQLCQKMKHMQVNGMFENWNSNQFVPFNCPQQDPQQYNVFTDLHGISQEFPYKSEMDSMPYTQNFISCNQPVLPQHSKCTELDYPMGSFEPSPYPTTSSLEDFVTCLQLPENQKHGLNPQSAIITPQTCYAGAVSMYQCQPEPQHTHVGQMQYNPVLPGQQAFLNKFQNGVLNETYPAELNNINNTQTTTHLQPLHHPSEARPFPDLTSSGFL

Row | SMILES | activation | Potency
1 | CC1COC(Cn2cncn2)(c2ccc(Oc3ccc(Cl)cc3)cc2Cl)O1 (stereo not given) | -6.1% (inactive) | –
2 | COC(=O)[C@@H]1[C@H]2CC[C@@H](C[C@H]1OC(=O)c1ccccc1)N2C | 0.0976% (inactive) | –
3 | C[N+]1(C)[C@@H]2CC[C@H]1CC(OC(=O)c1c[nH]c3ccccc13)C2 (stereo not given in full) | -4.17% (inactive) | –
4 | CN(C)CCCCCCN(C)C (tested in a mixture with another compound) | 2.39% (inactive) | –
5 | C[C@@H](CO)NC(=O)[C@@H]1C=C2c3cccc4[nH]cc(c34)C[C@H]2N(C)C1 | 2.67% (inactive) | –
6 | O=c1ccc2cc(O[C@@H]3O[C@H](CO)[C@@H](O)[C@H](O)[C@H]3O)c(O)cc2o1 | -1.45% [at 32.5 µM] (inactive) | –
7 | O=P(OC(CCl)CCl)(OC(CCl)CCl)OC(CCl)CCl | -0.441% (inactive) | –
8 | CN1[C@@H]2CC[C@H]1CC(OC1c3ccccc3CCc3ccccc31)C2 (stereo not given in full) | -0.748% [at 32.5 µM] (inactive) | –
9 | O=C1CN=C(c2ccccc2)c2cc(Cl)ccc2N1 | -2.56% (inactive) | –
10 | O=C1CN(O)C(c2ccccc2)=c2cc(Cl)ccc2=N1 | -0.0119% (inactive) | –
11 | CNC1(c2ccccc2Cl)CCCCC1=O (stereo not given) | – | inactive
12 | C[C@@H]1[C@@H]2Cc3ccc(O)cc3[C@@]1(C)CCN2CC1CC1 | -0.914% (inactive) | –
13 | Cc1nnc2n1-c1ccc(Cl)cc1C(c1ccccc1)=NC2 | -0.402% (inactive) | –
14 | c1csc(C2(N3CCCCC3)CCCCC2)c1 | 1.33% (inactive) | –
15 | C[C@]12CC[C@H]3[C@@H](CCC4=C(O)C(=O)CC[C@@H]43)[C@@H]1CC[C@@H]2OC(=O)CCC1CCCC1 | 3.57% (inactive) | –
16 | CCN(CC)/[N+]([O-])=N/O | 1.1% (inactive) | –
17 | C=CCN1CC[C@]23c4c5ccc(O)c4O[C@H]2[C@@H](O)C=C[C@H]3[C@H]1C5 | 0.0088% (inactive) | –
18 | COC(=O)[C@H]1[C@@H](OC(=O)c2ccccc2)C[C@@H]2CC[C@H]1N2C | -2.47% (inactive) | –
19 | CCCC(C)(COC(N)=O)COC(=O)NC1CC1 (stereo not given) | -0.132% (inactive) | –
20 | Nc1ccccc1[N+](=O)[O-] | -1.27% [at 95 µM] (inactive) | –

Row | SMILES | activation | Potency
21 | CCc1cccc(CC)c1N | 1.19% (inactive) | –
22 | Cc1ccccc1-n1c(CF)nc2ccc(N)cc2c1=O | – | 29.8 µM (active)
23 | CC(=O)OCC(=O)[C@H]1CC[C@H]2[C@@H]3CC[C@H]4C[C@H](O)CC[C@]4(C)[C@H]3C(=O)C[C@]12C | 0.0118% [at 32.5 µM] (inactive) | –
24 | CCc1cc(OC)c(C[C@@H](C)N)cc1OC | -1.41% [at 95 µM] (inactive) | –
25 | c1ccc(C2(N3CCCC3)CCCCC2)cc1 | – | 26.6 µM (active)
26 | Cc1nnc2n1-c1sc(Br)cc1C(c1ccccc1Cl)=NC2 | -0.881% (inactive) | –
27 | CC(=O)O[C@H]1CC[C@H]2[C@@H]3CCC4=CC(=O)CCC4=C3C=C[C@]12C | 2.9% (inactive) | –
28 | Oc1ccc2c3c1O[C@H]1[C@@H](O)CC[C@@]4(O)[C@@H](C2)N(CC2CCC2)CC[C@]314 | -0.067% (inactive) | –
29 | O=C1OC(=O)c2c(Cl)c(Cl)c(Cl)c(Cl)c21 | -1.17% [at 95 µM] (inactive) | –
30 | Cc1c(N)cccc1N | – | 27.9 µM (active)
31 | CCOC(=O)C(O)(c1ccc(Cl)cc1)c1ccc(Cl)cc1 | – | 24.6 µM (active)
32 | CCC1(c2cnc[nH]2)Cc2ccccc2C1 | – | 23.7 µM (active) and 8.41 µM (active)
33 | CC(=O)Oc1ccc2c3c1O[C@H]1[C@@H](OC(C)=O)C=C[C@H]4[C@@H](C2)N(C)CC[C@@]341 | – | inactive
34 | CC(=O)[C@H]1CC[C@H]2[C@@H]3CC[C@@H]4C[C@H](O)CC[C@]4(C)[C@H]3CC[C@]12C | -0.688% (inactive) | –
35 | CC(Cc1ccccc1)NC=O (stereo not given) | 1.18% (inactive) | –
36 | CN[C@@H]1C[C@@H](c2ccc(Cl)c(Cl)c2)c2ccccc21 | – | 29.8 µM (active)
37 | O=C(Nc1ccccc1-c1ccc(Cl)cc1)c1cccnc1Cl | 9.23% [at 95 µM] (inactive) | –
38 | OC[C@@H](O)[C@H]1O[C@@H]2O[C@@H](C(Cl)(Cl)Cl)O[C@@H]2[C@H]1O | -1.07% (inactive) | –
39 | CCCCCc1cc(O)c2c(c1)OC(C)(C)c1ccc(C)cc1-2 | – | 3.35 µM (active)
40 | COc1ccc2c(c1)C13CCCC[C@@H]1C(C2)N(C)CC3 (stereo not given in full) | -3.6% (inactive) | –
